High-throughput results deposited in PubChem BioAssay by Sanford-Burnham Center for Chemical Genomics.
This is a sample that favours compounds with a hit; in the whole collection about 6.3% have one here.
Mdm2-MdmX inh = disrupts the human Mdm2-MdmX interaction; SaOS-2 split-luciferase Mdm2/MdmX complementation, luminescence; inhibition, % at 8 µM; hit rate 3% among 330,000; O15151+Q00987;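 active = inhibition of at least 50% at 8 µM in the primary screen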
tim10-1 inh = inhibits growth of tim10-1 mutant yeast; hit rate 2.2% among 330,000; S. cerevisiae tim10-1 ts strain growth, BacTiter-Glo, 24 h; inhibition, % at 20 µM; AID 463190;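 active = inhibition of at least 40%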;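 also: mutant grown at 25 °C; 0% = DMSO wells with yeast and 100% = wells holding no yeast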
TIM10 inh = TIM10 yeast growth inhibition; S. cerevisiae TIM10 strain growth, BacTiter-Glo luminescence, 24 h; inhibition, % at 10 µM; hit rate 1.4% among 330,000; AID 463195;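 active = inhibition of 40% or more at the single tested concentration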;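 also: wild-type TIM10 isogenic control strain grown at permissive 25 °C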
tim23-1 inh = inhibits growth of tim23-1 mutant yeast; S. cerevisiae tim23-1 growth, BacTiter-Glo luminescence, 24 h; inhibition, % at 20 µM; hit rate 1.3% among 330,000; AID 463212;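 active = growth inhibition of the mutant yeast at or above 50%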;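 also: temperature-sensitive mutant grown at 25 °C; plate controls were DMSO-treated mutant yeast for no effect and medium wells lacking yeast for full effect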
MPTP inh = blocks calcium-induced mitochondrial swelling; inhibition, % at 10 µM; hit rate 1.4% among 360,000; AID 602449; isolated mouse mitochondria, Ca2+ swelling absorbance, 30 min;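 active = inhibition of 50% or more, scaled per plate between neutral and stimulator controls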;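 also: 0% = DMSO wells given calcium and 100% = 1 mM EGTA wells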
tim10-1 confirm = confirmation of tim10-1 mutant yeast growth inhibitors; shares compounds with tim10-1 inh; S. cerevisiae tim10-1 ts strain growth, BacTiter-Glo, 24 h; inhibition, % at 20 µM; hit rate 56% among 7,400;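 active = inhibition of yeast growth at or above a set limit in either of two repeat tests at 20 µM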;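 also: tim10-1 mutant grown at permissive 25 °C to find synthetic lethal compounds; 0% = DMSO yeast wells and 100% = medium wells without yeast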
Starred values were filed as active, the others as inactive; · = no result given.

SMILES	Mdm2-MdmX inh	tim10-1 inh	TIM10 inh	tim23-1 inh	MPTP inh	tim10-1 confirm
COCCn1c(-c2ccc(Br)cc2)csc1=Nc1cccnc1	31.9	41.5*	-1.2	28.7	1.9	16.7
COc1cccc(Cn2c3ccc(NC(=O)CCc4ccc(F)cc4)cc3c(=O)n2C)c1	·	·	·	·	-0.6	·
Cc1ccccc1S(=O)(=O)c1c(C)cc(C)n(CC(C)C)c1=O	-14.3	48.0*	30.5	20.2	1.2	25.1
CCc1cccc(OCC(=O)Nc2ccccc2N2CCCC2)c1	0.7	5.2	-5.4	17.2	-1.2	·
CC(O)(c1ccccc1)c1nc(-c2ccc(S(C)(=O)=O)cc2)cs1 (stereo unspecified)	·	·	·	·	-1.4	·
COC(=O)[C@]12CCCCC=C1N(Cc1cccc3ccccc13)C(=O)[C@H](CC(=O)N1CCN(C(=O)C3CC3)CC1)C2	·	·	·	·	0.2	·
Cc1nc(N)sc1-c1csc(Nc2ccc(Cl)cn2)n1	-11.8	56.7*	30.7	47.6	-0.4	38.1*
Cc1cc(N/N=C/c2ccc(O)cc2O)nc(-n2nc(C)cc2C)n1	·	·	·	·	2.5	·
CCCC(=O)Nc1ccc(C(=O)/C=C/c2ccc(SC)cc2)cc1	24.0	44.8*	28.9	41.7	8.4	33.9*
Cc1ccc(NC(=O)c2ncn(CCCN[C@H](C)c3cccc4ccccc34)n2)cc1C	·	·	·	·	2.4	·
CCn1c(-c2csc3ccccc23)n[nH]c1=S	-4.6	30.8	23.2	23.4	0.6	·
Cc1c(Cl)cccc1NC(=S)/C(=C(\[O-])c1ccc(Cl)s1)[n+]1ccccc1	5.7	47.1*	19.3	42.1	7.2	36.5*
CC1(C(=O)NS(=O)(=O)Cc2cccc(Cl)c2)CCN1C(=O)C1(c2ccc(Cl)cc2)CCC1 (stereo unspecified)	·	·	·	·	2.1	·
O=C(Nc1cccc(C(=O)Nc2cccc(Br)c2)c1)c1ccccc1	-3.4	5.1	12.3	46.3	39.4	·
CCC(C)c1ccc(O)c(NC(=S)NC(=O)c2cccs2)c1 (stereo unspecified)	·	·	·	·	2.9	·
O=[N+]([O-])c1ccc2nc(-c3cccnc3)[nH]c2c1	-25.3	-9.9	6.8	8.3	-0.6	·
CCCNC(=O)NS(=O)(=O)c1ccc(Cl)cc1	12.0	4.5	12.1	-5.6	-1.6	·
Cn1nc(-c2ccc(Cl)cc2)c2cc(C(=O)NCCN3CCOCC3)sc21	11.8	46.3*	26.7	42.4	-2.0	27.1
CCOc1ccc(/C=N/NC(=S)NC2CC3C=CC2C3)cc1 (stereo unspecified)	23.9	14.1	20.3	7.7	4.7	·
COC(=O)C1CCN(C(=O)c2ccc3nccnc3c2)CC1	-10.7	-3.9	6.4	-7.2	2.9	·
O=C(O)CSc1nc2sc3c(c2c(=O)n1-c1ccccc1)CCC3	8.7	0.0	-22.4	-11.6	-0.1	·
Cc1ccc(Nc2nc3c(c(=O)[nH]2)CCCC3)cc1	-36.2	-7.8	12.6	10.5	0.4	·
O=C(Nc1nnc(CCc2ccccc2)s1)c1ccco1	10.3	14.4	4.5	29.4	0.5	·
O=C(NCc1ccco1)c1cc2nc(-c3cccs3)cc(C(F)(F)F)n2n1	3.2	42.8*	14.4	7.6	0.1	28.0
Cc1c(C(=O)NCC2COc3ccccc3O2)oc2ccc(S(=O)(=O)N3CCOCC3)cc12 (stereo unspecified)	32.5	42.1*	26.8	17.0	2.7	21.5
SMILES	Mdm2-MdmX inh	tim10-1 inh	TIM10 inh	tim23-1 inh	MPTP inh	tim10-1 confirm
CN(CCCC(=O)O)c1ccc(N=Nc2ccc([N+](=O)[O-])cc2)cc1	-4.5	54.0*	27.5	47.6	36.5	44.5*
CC1(Oc2ccc3ccccc3c2)CCN(Cc2cccn2-c2nccs2)C1 (stereo unspecified)	·	·	·	·	3.5	·
CCOc1ccc(NC2=C(OC)C(=O)c3ccccc3C2=O)cc1	-16.3	44.3*	8.1	28.6	5.1	9.1
O=C(CNc1cccc2ccccc12)N/N=C/c1cccc(Oc2ccccc2)c1	27.3	41.8*	34.0	0.1	-1.3	28.0
CCCCC(=O)NC(=S)Nc1ccccc1C(=O)Nc1ccccc1	-5.1	-4.7	-1.6	6.1	0.2	·
C/C(=N\NC(=O)c1n[nH]c2c1CCC2)c1ccco1	14.1	8.5	-6.0	18.3	0.1	·
O=C(CCN1CCCCC1)N1CCc2c([nH]c3ccccc23)C1c1cccnc1 (stereo unspecified)	·	·	·	·	-0.5	·
COCCn1c(=S)[nH]c2cc(C(=O)NC3CCCCC3C)ccc2c1=O (stereo unspecified)	·	·	·	·	1.5	·
O=C1[C@@H]2[C@@H]3C[C@@H]([C@H]4ON=C(c5ccc(Cl)cc5Cl)[C@@H]34)[C@@H]2C(=O)N1C1CCCCC1	9.2	52.0*	13.5	41.1	2.6	33.6*
CCOC(=O)c1ccc(S(=O)(=O)N2CCC(C(=O)NCC3COc4ccccc4O3)CC2)cc1 (stereo unspecified)	·	·	·	·	1.4	·
CCCSc1oc(-c2ccco2)nc1S(=O)(=O)c1ccccc1	18.8	42.8*	25.1	32.8	1.8	19.7
Cc1ccccc1NS(=O)(=O)c1cc(C(=O)N2CCc3ccccc3C2)ccc1C	37.2	42.3*	4.5	37.0	-0.1	32.7*
COc1ccc2nc(N/C(N)=N/C(=S)Nc3ccccc3)nc(C)c2c1	25.7	49.9*	37.4	44.4	-2.5	19.4
COc1ccc(CCNC(=O)c2cc3cc(Cl)ccc3nc2N)cc1OC	·	·	·	·	0.4	·
CCOC(=O)/C(C#N)=C\c1cn(C)c2ccccc12	-5.2	41.0*	22.5	19.9	0.1	15.1
CC(C)OC(=O)CSc1nc(N)c(C#N)c(-c2cccs2)c1C#N	-17.0	15.8	6.0	10.1	43.5	·
COc1ccc(Cn2cc(CN3CCOCC3)nn2)cc1	·	·	·	·	-1.6	·
Cc1nc2cc(-c3sccc3-n3cccc3)nn2c(C)c1C	9.7	46.0*	19.8	40.9	0.0	34.1*
Cc1ccnc(SCCn2c(N3CC(C)CC(C)C3)nc3c2c(=O)n(C)c(=O)n3C)n1 (stereo unspecified)	-15.9	44.3*	27.3	42.1	1.5	30.2
CN(C1CCCCC1)S(=O)(=O)c1ccc(NC(=O)c2ccc(Br)o2)cc1	14.1	51.8*	29.6	42.7	-0.9	42.4*
COc1ccc(NC(=S)NCc2cccs2)cc1	6.3	-0.6	3.8	8.6	-0.5	·
CCOC(=O)c1cnc2ccc(C)cc2c1Nc1ccc(N2CCOCC2)cc1	42.3	41.3*	15.4	-16.6	0.0	25.6
CCc1c(C)nc2ncnn2c1Nc1ccc(C)cc1	13.1	2.4	-7.4	5.9	0.4	·
CCN(CC)Cc1c(O)ccc2c(=O)c(-c3ccc4c(c3)OCCO4)coc12	19.8	0.4	3.1	1.4	-4.6	·
CCn1c(=O)c(CCC(=O)NCC2CCCO2)c(C)c2c(C)nn(-c3ccc(C)cc3)c21 (stereo unspecified)	15.6	41.4*	3.4	10.4	0.4	-7.4
COc1cc(C(C#N)N2N=C(c3ccccc3)CC2c2ccccc2)ccc1O (stereo unspecified)	8.1	43.1*	21.9	37.0	5.2	19.2
O=C(C1CCN(S(=O)(=O)c2cccc3nsnc23)CC1)N1CCn2c1nc1ccccc12	21.9	41.8*	31.9	29.6	-1.0	26.0
N#CCC1c2ccccc2CCN1C(=O)Nc1ccc(C(F)(F)F)cc1 (stereo unspecified)	21.6	46.4*	33.9	37.3	9.6	40.8*
COC(=O)C1CCN(C(=O)c2ccc3nc(-c4cccc(OC)c4)oc3c2)CC1	-60.6	41.7*	24.1	30.0	-1.8	30.8
O=C(c1ccc(Cn2cc(Br)cn2)cc1)N1CCN(c2ccccc2)CC1	37.1	51.7*	31.5	43.8	-1.6	44.0*
